For 33 molecules, IC50 results are on record in PubChem BioAssay AID651564 (Sanford-Burnham Center for Chemical Genomics, 2012).

Some of the results follow. Activity calls are given as the source filed them. No stated cut-off is given here; in the data, active means IC50 below about 80 µM; inactive means the rest.

This test can be described thus: isolated mitochondria fluorescence counter-assay – biochemical, uHTS hits, counter-screen for MPTP inhibitor project, dose response (AID 651564). The conditions noted are these: isolated mitochondria counterscreen, fluorescence read-out.
What is called IC50 is the point on the concentration scale where inhibition reaches its midpoint. Turning to `O=C(Nc1cccc(-c2cccc(Cl)c2)c1)C1CCN(C2CCC2)CC1`, the IC50 is 33.6 µM (active).
On to `NC(N)=N/N=C/c1ccc(Cl)c([N+](=O)[O-])c1`, for which the IC50 was 71.5 µM (active).
The figure for `CN(C)Cc1ccc(F)cc1Sc1cc(Cl)ccc1Cl` is 69.1 µM (active).
The figure for `CCOC(=O)c1c(NC(=O)CSc2cn(CC)c3ccccc23)sc2c1CCC2` is > 80 µM (inactive).
The result for `CCCC[C@@H]1CN=C(N)N1CCc1cc(C(F)(F)F)cc(C(F)(F)F)c1` reads 28.5 µM (active).
As for `CCCCCCCCCCCCN1C(=O)CSC1c1cccnc1` (stereo not drawn), the IC50 is 12 µM (active).
The figure for `O=C(c1ccc(Cl)cc1)c1ccc(OCC(O)CN2CCCCC2)cc1` (stereo not drawn) is 34.8 µM (active).
The figure for `CCCc1[nH]nc2c1C(c1c(C)nn(-c3ccccc3)c1Cl)C(C#N)=C(N)O2` (stereo not drawn) is > 80 µM (inactive).
The result for `Cc1ccc(-c2noc(CCC(=O)Nc3ccccc3N3CCN(C)CC3)n2)cc1` reads > 80 µM (inactive); that for `CCCC(C(=O)OCCN(CC)CC)(c1ccccc1)c1ccccc1`, 77.1 µM (active).
`Cc1ccc2c(c1)C1CN(C)CCC1N2S(=O)(=O)c1ccc(Oc2ccc([N+](=O)[O-])cc2)cc1` (stereo not drawn): the IC50 was > 80 µM (inactive).
The result for `Cc1cc(C)c(NC(=O)C[N+](C)(C)CC(O)COc2cccc3ccccc23)c(C)c1` (stereo not drawn) reads 47.5 µM (active); that for `CN(C)Cc1ccccc1C1(O)c2ccccc2CSc2ccccc21` (stereo not drawn), > 80 µM (inactive); that for `O=C(Nc1cccc(C(F)(F)F)c1)c1ccc(N2CCNCC2)c([N+](=O)[O-])c1`, > 80 µM (inactive).
The result for `CC1(C)CC(=O)c2sc(N)nc2C1` reads > 80 µM (inactive).
The figure for `COc1ccc(/C=C(/CC(=O)Nc2ccc(C)cc2)c2nc3ccccc3s2)cc1` is > 80 µM (inactive).
On to `Cc1nn(Cc2ccccc2)c2c1C(c1ccccc1)C(C#N)=C(N)O2` (stereo not drawn), for which the IC50 was 69.8 µM (active).
The figure for `CN1CCC[C@@H]1CCO[C@](C)(c1ccccc1)c1ccc(Cl)cc1` is > 80 µM (inactive); for `C[C@@H](CN1CCC[C@H]1CN1C(N)=NC[C@@H]1Cc1ccccc1)N1C[C@@H](Cc2ccccc2)N(CCCC2CCCC2)C1=N` it is 16.3 µM (active); for `O=C(NC1CCN(Cc2ccccc2)CC1)c1cc(Br)c(Br)[nH]1` it is > 80 µM (inactive).
As to `Brc1ccc(CSc2ccc(-c3ccco3)nn2)cc1`, the IC50 is > 80 µM (inactive).
The figure for `NC[C@H](Cc1ccccc1)NCCc1cc(C(F)(F)F)cc(C(F)(F)F)c1` is 52.7 µM (active); for `COc1ccc2sc(N(CCCN(C)C)C(=O)c3ccc(S(=O)(=O)N(C)C4CCCCC4)cc3)nc2c1` it is 66.5 µM (active); for `N=c1n(Cc2ccc(Cl)cc2)c2ccccc2n1CC(O)c1ccco1` (stereo not drawn) it is 13.1 µM (active).
The figure for `FC(F)(F)COc1nc(N2CCCCC2)nc(N2CCNCC2)n1` is > 80 µM (inactive); for `CCNCCC(=O)N1c2ccccc2Sc2ccc(NC(=O)OCC)cc21` it is > 80 µM (inactive).
For the molecule `COCCn1c(CN2CCC(Cc3ccccc3)CC2)nc2c1c(=O)n(C)c(=O)n2C`, the IC50 is 5.73 µM (active).
The result for `Clc1ccc(-c2cc(C3CCNCC3)[nH]n2)c(Cl)c1` reads > 80 µM (inactive); that for `CCCCOC(=O)CNc1nnc(SCC(=O)OCC)[nH]c1=O`, > 80 µM (inactive); that for `CCCCOc1ccc(CSC(=N)N)cc1[N+](=O)[O-]`, > 80 µM (inactive).
The result for `CCCCc1nc(NCCN)c(C#N)c2c1CSC(C)(C)C2` reads > 80 µM (inactive); that for `Fc1ccc(N2N=C(c3cccs3)CC2c2ccco2)c(F)c1` (stereo not drawn), > 80 µM (inactive); that for `O=C(COC(=O)c1ccccc1NC(=O)c1ccco1)Nc1ccc2c(c1)OC(F)(F)O2`, 10.7 µM (active).
